From PubChem BioAssay (NCATS) come the findings set out here.

The structures appear in SMILES notation. Inconclusive results are not listed. Activity calls are given as the source filed them. Calls follow the shape of the dose curve; as a rule, active = well fitted inhibition curve with a large enough effect; inconclusive = small, poorly fitted or top-dose-only effect; inactive = no such curve, though single readings can be large or run the other way.
Potency is read from the fitted curve at half-maximal effect.

In the assay the target is Aldehyde dehydrogenase 1A1 (Homo sapiens) (UniProt P00352). As to the kind of experiment: qHTS for Inhibitors of the Aldehyde Dehydrogenase Family (ALDH1A1) Confirmatory screens (AID 2061316). Also: nearly all actives have a fitted effect of over 65% in size. As to conditions: ALDH inhibition qHTS; series mostly up to 47.3 µM. A general note: qHTS replaces the single test concentration by a dilution series.
Turning to `O=S1(=O)N=C(Oc2ccc(Br)cc2)c2ccccc21`, the Potency was 12.7 µM (active).

`O=c1c2ccccc2nc2sc(NS(=O)(=O)c3ccc4c(c3)CCC4)nn12`: the Potency was 8.96 µM (active).

As to `CN(CC(=O)Nc1ccc(N2CCOCC2)cc1)Cc1cccc2ccccc12`, the Potency was 11.3 µM (active).

Regarding `FC(F)(F)c1ccccc1-c1nc(NCc2ccc(-c3ccc(Cl)c(Cl)c3)cc2)c2ccccc2n1`, the Potency was 20.1 µM (active).

For the compound `Cc1ccc([S+](=O)([O-])Nc2nn3c(=O)c4ccccc4nc3s2)cc1C`, the Potency is 12.7 µM (active).

For the compound `O=C1c2ccccc2NC(c2ccc(-c3cccc(Cl)c3)o2)N1O` (configuration not stated), the Potency was 22.5 µM (active).

With `COc1cccc(CNc2ccc(S(=O)(=O)Nc3cccs3)cc2)c1O`, the Potency was 0.634 µM (active).
